# Experimental data: PubChem BioAssay AID488899 (Broad Institute, 2010)
# Where “and” joins values, the source holds several entries; their conditions need not be identical. Identical values can stand only once. Out of some 330,000 compounds screened, about 2,800 (0.85%) were called active. Many of the other results were omitted from the sample, so actives are more common in it than they were. Unmarked numbers belong to inactive results.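 Rule for the calls: active = mean inhibition across replicates of 60% or more, whatever share of single replicates reaches that level; inconclusive = some that reach 60%, reason not given; inactive = mean inhibition across replicates below 60%.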
# Test: inhibitors of MITF-dependent TRPM1 promoter reporter, primary screen, cell-based, SK-MEL-5, single point, luciferase (AID 488899)
# Details: SK-MEL-5 TRPM1 promoter luciferase, 24 h; at 12.5 µM; stronger effect = higher value
row,Structure (SMILES),inhibition
1,CC(=O)N(C1=NCCCS1)c1ccccc1F,6.66%
2,CCC(C)(O)C(=O)OC1C(=O)OC2CC3C(C)=CC(=O)C(O)C3(C)C3C4(O)OCC23C1C(C)C4O (stereo not given),72.8% (active)
3,Cc1cc2ccccn2c1C(C[N+](=O)[O-])c1c(F)cccc1Cl (stereo not given),7.17%
4,CC(C)c1c(CN(C)C(C)Cc2ccccc2)n(C)n(-c2ccccc2)c1=O (stereo not given),9.81%
5,COC(=O)C1=C(c2ccc3ccccc3c2)C[C@@H]2CC[C@H]1N2C(=O)NCCO,-9.09%
6,C[C@]12CC[C@H](O)C[C@H]1CC[C@@H]1C2CC[C@]2(C)[C@@H](C3=CC(=O)OC3)[C@@H](O)C[C@]12O (stereo not given in full),80.6% (active)
7,CC1CC=CCC12C(=O)NC(=S)NC2=O (stereo not given),6.98%
8,COC(=O)C1=C(c2ccc(-c3ccccc3)c(F)c2)C[C@@H]2CC[C@H]1N2C(=O)NCc1ccc(F)cc1,-8.41%
9,O=C(c1ccccc1)C(O)(CN1CCCCC1)c1ccccc1 (stereo not given),3.2%
10,Cn1c(O)c(C=Nc2ccc3c(c2)CCC3)c(=O)n(C)c1=O,-24.2%
11,CC1CNCCN1c1ccc(Cl)cc1 (stereo not given),-17.8%
12,Cc1ccc(P(=S)(c2ccc(C)o2)N2CCOCC2)o1,-0.096%
13,CN(C)C(=O)Oc1cc(OC(=O)N(C)C)cc(C(O)CNC(C)(C)C)c1 (stereo not given),-3.47% and -8.18%
14,CCN1c2nc3c(C)cccn3c(=O)c2CC2(C(=O)N(C)C(=O)N(C)C2=O)C1C (stereo not given),0.643%
15,Cc1cccc(NC(=O)N2CC3CC(C2)c2cccc(=O)n2C3)c1 (stereo not given),-3.6%
16,N#Cc1ccc(Cn2cc(C(=O)c3ccco3)c3ccccc32)cc1,12.8%
17,CC1=CC(=Cc2sc3ccccc3[n+]2C)C=C(C)O1,69.6% (active)
18,CC1=C2C(=O)C3C(CC=C4CC(OC5OC(O)C(O)C(O)C5CO)CCC43C)C2CCC12OC1CC(C)CNC1C2C (stereo not given),0.655%

row,Structure (SMILES),inhibition
1,O=c1c2ccccc2nc(/C=C/c2ccc(F)cc2)n1-c1ccccc1O,-2.83%
2,CC(=O)OC1C2(CC3N4C(=O)C5(CO)SSC4(CC31O)C(=O)N5C)OC(C)C(C)(C)C2=O (stereo not given),112% (active)
3,COC(=O)C1=C(c2cccc(OCc3ccccc3)c2)C[C@@H]2CC[C@H]1N2C(=O)NCc1ccc(Br)cc1,-1.21%
4,Fc1ccc(C2N3CCCN23)cc1 (stereo not given),5.89%
5,OCC#CC[N+]1(CC#Cc2ccccc2)CCCC1,2.94%
6,COC1C(O)C(C)OC(OC2CCC3(C=O)C(CCC4C3CCC3(C)C(C5=CC(=O)OC5)CCC43O)C2)C1O (stereo not given),74.9% (active)
7,O=C(O)CCn1cc(C=C2C(=O)NC(=S)NC2=O)c(-c2cccc(Br)c2)n1,4.06%
8,Cc1nn(Cc2ccccc2Cl)c(Cl)c1C(=O)OC(C(=O)NC(N)=O)C(C)C (stereo not given),-9.08%
9,C[C@]12CCC3C(CC[C@H]4C[C@@H](O)CC[C@]34C)C1CC[C@@H]2O (stereo not given in full),6.32%
10,NCCc1c[nH]c2ccc(O)cc12,12.6%
11,C[C@]12CCC3C(CC[C@H]4C[C@@H](O)CC[C@]34C)C1C[C@@H](O)[C@H]2O (stereo not given in full),2.08%
12,CC1C(=O)OC2CCN3CC=C(COC(=O)C(C)(O)C1(C)O)C23 (stereo not given),-1.22%
13,c1ccc(CCN2CCC3(CC2)OCCO3)cc1,9.66%
14,CC12CN3CC(C)(CN(C1)C3c1cccs1)C2 (stereo not given),-13%
15,CCOc1ccc(-c2cc(C)[n+](CCN(CC)CC)c(-c3ccc(OCC)cc3)c2)cc1,69.6% (active)
16,CCCCCCCCCCCCn1ccc(=N)cc1,80.1% (active)
17,CN(C)C(=O)NC(O)C(Cl)(Cl)Cl (stereo not given),8.39%
